Bioassay records (PubChem BioAssay)
TNAP act DEA = human TNAP enzyme activators, primary screen, biochemical, luminescent, intermediate phosphate acceptor level | purified TNAP, CDP-star luminescence, 100 mM DEA, 30 min; stronger effect = higher value; scale: 0 levamisole-inhibited, 1 vehicle-only enzyme | activation factor at 20 µM | 64,000 tested, under 10 active | AID 813, 2007;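 active = activation factor of at least 2 at 20 µM, relative to controls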
D1 mod = D1 CRE-luciferase signal change, two-sided – cell-based, HEK293 D1, dopamine EC30, D1 allosteric modulator project, primary screen. dopamine EC30 potentiation; actives deviate in either direction. B-score at 10 µM. 58,000 compounds, 5.9% hits. AID 641, 2007;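 active = luminescence count or its row- and column-corrected plate score outside the 99.7% band of the plate's sample wells, on either side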
Target sequence (P21728 whole entry, looked up): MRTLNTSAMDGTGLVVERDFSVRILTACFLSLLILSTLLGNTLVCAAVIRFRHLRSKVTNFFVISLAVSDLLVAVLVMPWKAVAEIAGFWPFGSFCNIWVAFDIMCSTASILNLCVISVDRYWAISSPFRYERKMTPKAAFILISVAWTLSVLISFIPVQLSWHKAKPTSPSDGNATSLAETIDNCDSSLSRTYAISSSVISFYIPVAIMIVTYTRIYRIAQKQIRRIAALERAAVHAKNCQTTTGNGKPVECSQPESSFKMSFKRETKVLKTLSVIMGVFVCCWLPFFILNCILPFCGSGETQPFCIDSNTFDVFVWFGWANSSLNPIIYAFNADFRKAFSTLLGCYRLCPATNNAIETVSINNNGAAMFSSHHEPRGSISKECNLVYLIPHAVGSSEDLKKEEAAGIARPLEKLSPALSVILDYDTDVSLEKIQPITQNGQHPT
FXIIa inh mix = human factor XIIa inhibitors, primary screen, biochemical, pooled compound mixtures, fluorogenic substrate; AID 684, 2007; inhibition, % at 5 µM; 62,000 compounds, 0.2% hits; Coagulation factor XII (Homo sapiens), P00748; purified FXIIa;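 also: 0% = enzyme without compound and 100% = no enzyme blank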
FXIa inh mix = FXIa protease inhibitors in compound pools, primary screen, biochemical, 10-compound mixtures. 62,000 compounds, 0.19% hits. AID 680, 2007. purified FXIa, fluorogenic substrate, pooled mixtures. inhibition, % at 5 µM;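 also: each value is inhibition by a whole ten-compound pool holding the compound; 0% = enzyme with no mixture and 100% = wells lacking enzyme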
HePTP inh = inhibitors of human HePTP phosphatase, primary screen, biochemical, absorbance, leukemia target | AID 521, 2006 | 110,000 compounds, 0.64% hits | inhibition, % at 20 µM | recombinant HePTP phosphatase activity, OD absorbance | Tyrosine-protein phosphatase non-receptor type 7 (Homo sapiens), P35236; in the data active = inhibition above about 50%;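 also: plate controls were vehicle for no effect and reference inhibitor for full effect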
Calb biofilm kill = clotrimazole potentiators killing Candida biofilms, primary screen, with clotrimazole, Alamar Blue; C. albicans biofilm + clotrimazole; inhibition, % at 6 µM; 85,000 compounds, 0.14% hits;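 active = inhibition above 20%; inactive = inhibition below 20%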;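 also: preformed 24 hr biofilms exposed to compound for 48 hr; 0% = biofilm without compound and 100% = blank killed by clotrimazole plus chlorhexidine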
* hit, by the source's call; / = no result given; ! = repeats disagree. Many of the other results were omitted from the sample, so hits are more common in it than they were. Rule as the data show it, unless noted: active = inhibition above about 20% (passing the limit was not always enough); inactive = the rest.

SMILES	TNAP act DEA	D1 mod	FXIIa inh mix	FXIa inh mix	HePTP inh	Calb biofilm kill
COC(=O)c1cc(C(=O)Nc2ccc(OC)cc2OC)cc([N+](=O)[O-])c1	/	/	/	/	-11.6	/
CCOc1ccc(S(=O)(=O)Nc2ccc(Cl)cn2)c(C)c1C	0.8	-2.56*	5.5	11.0	18.7	6.5
Cc1ccc(N2CCCn3c2nc2c3c(=O)n(CCN3CCOCC3)c(=O)n2C)cc1	1	1.18	9.4	-7.0	-1.1	0.6
O=C(/C=C/c1ccc(-c2cc(Cl)ccc2Cl)o1)c1ccc([N+](=O)[O-])cc1	/	/	/	/	-21.4	/
C=C(Br)Cn1c(CCC)nc2ccccc21	0.9	0.386	-20.4	2.2	101.6*!	6.0
Cc1ccc(SCc2cn3c(C)csc3n2)cc1	0.8	-4.63*	-11.4	3.7	2.5	3.3
COc1ccc(C2C=C(c3ccccc3)Nc3nc(CCCO)nn32)cc1 (stereo unspecified)	0.8	-0.302	9.4	40.8*	8.2	6.5
Cc1ccc(/C(O)=C2/C(=O)C(=O)N(CCCn3ccnc3)C2c2ccccc2F)cc1 (stereo unspecified)	/	/	/	/	7.0	/
O=c1oc2ccc(Br)cc2cc1-c1nc(-c2ccc([N+](=O)[O-])cc2)cs1	/	/	/	/	1.1	/
O=C(O)c1ccccc1-c1ccccc1C(=O)Nc1nc(-c2ccccc2)cs1	/	/	/	/	11.0	/
Cc1nc2ccccn2c1-c1csc(NCc2ccco2)n1	1	-3.28*	1.2	-2.3	1.8	/
Cc1sc(NC(=O)CCC2CCCCC2)nc1-c1ccccc1	/	/	/	/	102.4*	/
COc1cccc(C(=O)Nc2ccc(C)cc2)c1	0.8	-4.49*	-2.8	4.8	6.4	3.6
COc1c(Cl)ccc(Cl)c1C(=O)Nc1ccc(C)cc1	/	/	/	/	104.5*	/
C=CCc1ccccc1OCC(O)CN1CCN(c2ccccc2F)CC1 (stereo unspecified)	0.9	-4.6*	9.9	-3.4	6.2	/
CCNC(=S)NNC(=O)CSc1nnc(-c2ccc(OC)c(OC)c2)n1-c1ccccc1	/	/	/	/	11.3	/
CCCCNCCCCOc1ccccc1Cl	/	/	/	/	-15.4	/
CCC(CO)N1CC2([N+](=O)[O-])C=CCC([N+](=O)[O-])(C1)C2 (stereo unspecified)	/	/	/	/	1.9	/
Cc1cc(NC2CCCCC2)nc(N2CCOCC2)n1	1	0.369	4.8	4.6	4.9	10.1
CCOC(=O)N1CCC(N2Cc3cccc(C(=O)NCc4ccc5c(c4)OCO5)c3C2=O)CC1	1	1.44	-14.2	20.4	9.8	6.9
CN1CCCC1=NC(=S)CN1CCCC1=S	/	/	/	/	96.9*	/
O=C(O)CCCN1C(=O)/C(=C\c2ccc(-c3ccc(Br)cc3)o2)SC1=S	/	/	/	/	94.3*	/
CCOc1ccc(NC(=O)C(=O)NC(C)c2ccc(OC)cc2)cc1 (stereo unspecified)	/	/	/	/	-8.9	/
O=C(N/N=C\c1cc(Br)cc(I)c1O)c1ccc([N+](=O)[O-])cc1	/	/	/	/	-3.1	/
Cc1cc(I)c2c(c1)C1C=CCC1C(C(=O)O)N2 (stereo unspecified)	/	/	/	/	102.1*	/
SMILES	TNAP act DEA	D1 mod	FXIIa inh mix	FXIa inh mix	HePTP inh	Calb biofilm kill
Cc1cc(N2CCN(C(=O)c3ccco3)CC2)nc(-c2ccccc2)n1	1	-3.68*	4.7	6.7	6.7	10.2
CC1=CC(=O)C=C(C)C1=NOC(=O)c1cccc([N+](=O)[O-])c1	/	/	/	/	/	86.3*
N#CC(c1nc2ccccc2nc1N1CCCCC1)S(=O)(=O)c1ccc(Cl)cc1 (stereo unspecified)	0.8	-2.52*	0.6	1.7	2.3	2.3
O=C1S/C(=C\c2ccc3c(c2)OCO3)C(=O)N1Cc1ccccc1	/	/	/	/	6.7	/
Cc1c(NC(=O)CCN2C(=O)S/C(=C\c3ccccc3)C2=O)c(=O)n(-c2ccccc2)n1C	/	/	/	/	0.3	/
COc1cc(S(=O)(=O)NCc2cccnc2)c(OC)cc1Br	/	/	/	/	/	14.7
COc1ccc(/C=C/C(=O)O)cc1S(=O)(=O)NCCCO	/	/	/	/	8.7	/
O=C(NCC1CCCO1)c1csc2c1CCCCC2 (stereo unspecified)	0.9	-3.31*	5.9	-2.8	-5.4	1.6
C=CCSc1nc2ccccc2n1CC(=C)Br	/	/	/	/	-2.6	/
O=C(O)c1cc2nc3c(c(C(F)(F)F)n2n1)CCc1ccccc1-3	0.9	-4.49*	11.7	-7.9	6.5	9.2
COc1cccc(C(=O)Nc2cccnc2)c1	/	/	/	/	/	0.0
Cc1ccc2c(c1)C1C=CCC1C(C(=O)O)N2 (stereo unspecified)	0.9	0.14	-2.9	1.0	102.4*	/
COc1ccc(/C=N/NC(=O)COc2ccccc2C)cc1Cl	/	/	/	/	-11.2	/
CC(C)Oc1ccc(C(=O)NCc2cccnc2)cc1	0.9	0.552	5.2	4.3	104.4*!	9.3
CCOc1cc(/C=C2\N=C(c3ccccc3)OC2=O)ccc1OCc1c(C)no[n+]1[O-]	/	/	/	/	66.0*	/
O=[N+]([O-])c1ccc(N=Cc2cc(I)cc(I)c2O)c(O)c1	/	/	/	/	75.5*	/
COc1cccc(-n2c(SCC#N)nnc2-c2cnccn2)c1	0.9	0.00506	4.9	3.9	-1.3	7.0
CN(CCCNC(=O)c1cccc(N2CCCC2=O)c1)c1ccccc1	0.9	/	8.9	-3.5	7.8	5.3
O=C(Cc1ccccc1)Nc1nc2ccccc2[nH]1	/	-5.51*	3.5	10.8	/	4.0
CC(=O)N1CCc2cc(C(=O)CN3CCN(c4cccc(Cl)c4)CC3)ccc21	1	-3.45*	2.3	-6.3	-2.2	3.5
O=C(O)/C=C/C(=O)Nc1ccc(Oc2ccc(Oc3ccc(NC(=O)/C=C/C(=O)O)cc3)cc2)cc1	/	/	/	/	15.0	/
C/C(=N\NC(=O)C(C)Sc1nc(C)cc(C)n1)c1ccccc1O (stereo unspecified)	/	/	/	/	-24.4	/
Cc1nnc2n(C3CCCCC3)c(=O)c3c4c(sc3n12)COC(C)(C)C4	0.9	/	/	/	-2.4	10.1
COc1ccc(NC(=O)C(C/C=C(/C)Cl)C(C)=O)cc1 (stereo unspecified)	/	/	/	/	/	21.1*
O=C(Nc1ccc(S(=O)(=O)Nc2nccs2)cc1)C(Cl)(Cl)Cl	/	/	/	/	9.5	/
SMILES	TNAP act DEA	D1 mod	FXIIa inh mix	FXIa inh mix	HePTP inh	Calb biofilm kill
COc1cc(Cl)c(NC(=O)c2cc3ccccc3cc2O)c(OC)c1	/	/	/	/	2.1	/
O=C(c1ccco1)N1CCN(C(=O)c2cccc3c2C(=O)N(C2CCCCC2)C3)CC1	1	-3.39*	-16.1	4.1	3.8	5.5
O=[N+]([O-])c1ccc(NCCNS(=O)(=O)c2ccc(Cl)cc2)c(Cl)c1	/	/	/	/	3.1	/
C=C(Br)Cn1c(CC(C)C)nc2ccccc21	0.9	-3.27*	1.1	8.6	10.2	10.5
CCc1ccc(S(=O)(=O)NC(CC(=O)O)c2ccccc2)cc1 (stereo unspecified)	1	-6.46*	2.6	5.5	10.1	/
O=c1oc(-c2cccnc2)nc2ccccc12	0.9	-4.51*	2.0	3.0	4.2	5.2
CN1CCN(Cn2c(O)c(N=NC(=O)c3ccccc3)c3cc(Br)ccc32)CC1	/	/	/	/	16.6	/
CN(C)c1oc(-c2ccc(OCc3ccccc3)cc2)nc1C#N	0.9	-0.737	6.4	22.5*	6.8	0.7
c1cncc(-c2nc3ccccc3o2)c1	1	0.965	11.1	-3.6	0.1	-5.2
COc1cc(/C=N/NC(=O)CNC(=O)/C=C/c2ccco2)ccc1O	/	/	/	/	6.0	/
